Positions count from the first letter of the chain named. The full ranking holds about 16,000 sequences; the median of “ka relative to ugcaugu” is about 0.0091, and the highest 2% start at about 0.032. The entries come from a sample that favours the highest values as a whole.
T1: RBFOX1 RRM (Homo sapiens, UniProt Q9NWB1 109-208)
T1 sequence: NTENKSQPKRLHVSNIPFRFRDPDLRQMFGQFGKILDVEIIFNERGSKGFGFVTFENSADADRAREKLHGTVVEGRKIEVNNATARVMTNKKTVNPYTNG

B1: ACAGCUC (DNA:RNA)
RNA: GGGAGACCGGAAUUCAGAUUGUCCACAGCUCUUAAAUCCCGUCGUAGCCACCA
DNA 1: CAATCTGAATTCCGGTCTCCC
DNA 2: TGGTGGCTACGACGGGATT
B2: CUAUCUG (DNA:RNA)
RNA: B1 RNA with A25C, C26U, G28U, C31G
DNA 1: CAATCTGAATTCCGGTCTCCC
DNA 2: TGGTGGCTACGACGGGATT
B3: UAAGCGA (DNA:RNA)
RNA: B1 RNA with A25U, C26A, U30G, C31A
DNA 1: CAATCTGAATTCCGGTCTCCC
DNA 2: TGGTGGCTACGACGGGATT
B4: GGUCAGA (DNA:RNA)
RNA: GGGAGACCGGAAUUCAGAUUGUCCGGUCAGAUUAAAUCCCGUCGUAGCCACCA
DNA 1: CAATCTGAATTCCGGTCTCCC
DNA 2: TGGTGGCTACGACGGGATT
B5: CAUUUGG (DNA:RNA)
RNA: B4 RNA with G25C, G26A, C28U, A29U, A31G
DNA 1: CAATCTGAATTCCGGTCTCCC
DNA 2: TGGTGGCTACGACGGGATT
B6: GACUAUC (DNA:RNA)
RNA: B1 RNA with A25G, C26A, A27C, G28U, C29A
DNA 1: CAATCTGAATTCCGGTCTCCC
DNA 2: TGGTGGCTACGACGGGATT
B7: AAAGUAC (DNA:RNA)
RNA: B1 RNA with C26A, C29U, U30A
DNA 1: CAATCTGAATTCCGGTCTCCC
DNA 2: TGGTGGCTACGACGGGATT
B8: AAAACUA (DNA:RNA)
RNA: B1 RNA with C26A, G28A, C31A
DNA 1: CAATCTGAATTCCGGTCTCCC
DNA 2: TGGTGGCTACGACGGGATT
B9: GAUCUCU (DNA:RNA)
RNA: B4 RNA with G26A, A29U, G30C, A31U
DNA 1: CAATCTGAATTCCGGTCTCCC
DNA 2: TGGTGGCTACGACGGGATT
B10: UUAAGUU (DNA:RNA)
RNA: B1 RNA with A25U, C26U, G28A, C29G, C31U
DNA 1: CAATCTGAATTCCGGTCTCCC
DNA 2: TGGTGGCTACGACGGGATT
B11: UGCGUCC (DNA:RNA)
RNA: B1 RNA with A25U, C26G, A27C, C29U, U30C
DNA 1: CAATCTGAATTCCGGTCTCCC
DNA 2: TGGTGGCTACGACGGGATT
B12: UGCGUGC (DNA:RNA)
RNA: B1 RNA with A25U, C26G, A27C, C29U, U30G
DNA 1: CAATCTGAATTCCGGTCTCCC
DNA 2: TGGTGGCTACGACGGGATT
B13: UUCGUGC (DNA:RNA)
RNA: B1 RNA with A25U, C26U, A27C, C29U, U30G
DNA 1: CAATCTGAATTCCGGTCTCCC
DNA 2: TGGTGGCTACGACGGGATT
B14: UGCGUCG (DNA:RNA)
RNA: B1 RNA with A25U, C26G, A27C, C29U, U30C, C31G
DNA 1: CAATCTGAATTCCGGTCTCCC
DNA 2: TGGTGGCTACGACGGGATT
B15: UGCUGCG (DNA:RNA)
RNA: B4 RNA with G25U, U27C, C28U, A29G, G30C, A31G
DNA 1: CAATCTGAATTCCGGTCTCCC
DNA 2: TGGTGGCTACGACGGGATT
B16: UGCGUUU (DNA:RNA)
RNA: B1 RNA with A25U, C26G, A27C, C29U, C31U
DNA 1: CAATCTGAATTCCGGTCTCCC
DNA 2: TGGTGGCTACGACGGGATT
B17: CGCGUGC (DNA:RNA)
RNA: B1 RNA with A25C, C26G, A27C, C29U, U30G
DNA 1: CAATCTGAATTCCGGTCTCCC
DNA 2: TGGTGGCTACGACGGGATT
B18: UGUGUCC (DNA:RNA)
RNA: B1 RNA with A25U, C26G, A27U, C29U, U30C
DNA 1: CAATCTGAATTCCGGTCTCCC
DNA 2: TGGTGGCTACGACGGGATT
B19: UGCGCGU (DNA:RNA)
RNA: B1 RNA with A25U, C26G, A27C, U30G, C31U
DNA 1: CAATCTGAATTCCGGTCTCCC
DNA 2: TGGTGGCTACGACGGGATT
B20: UGCGUGU (DNA:RNA)
RNA: B4 RNA with G25U, U27C, C28G, A29U, A31U
DNA 1: CAATCTGAATTCCGGTCTCCC
DNA 2: TGGTGGCTACGACGGGATT
B21: UCCUGCG (DNA:RNA)
RNA: B1 RNA with A25U, A27C, G28U, C29G, U30C, C31G
DNA 1: CAATCTGAATTCCGGTCTCCC
DNA 2: TGGTGGCTACGACGGGATT
B22: CUGCGUG (DNA:RNA)
RNA: B1 RNA with A25C, C26U, A27G, G28C, C29G, C31G
DNA 1: CAATCTGAATTCCGGTCTCCC
DNA 2: TGGTGGCTACGACGGGATT
B23: CCGCACU (DNA:RNA)
RNA: B4 RNA with G25C, G26C, U27G, G30C, A31U
DNA 1: CAATCTGAATTCCGGTCTCCC
DNA 2: TGGTGGCTACGACGGGATT
B24: CGCCCCU (DNA:RNA)
RNA: B4 RNA with G25C, U27C, A29C, G30C, A31U
DNA 1: CAATCTGAATTCCGGTCTCCC
DNA 2: TGGTGGCTACGACGGGATT
B25: UUCUAAG (DNA:RNA)
RNA: B4 RNA with G25U, G26U, U27C, C28U, G30A, A31G
DNA 1: CAATCTGAATTCCGGTCTCCC
DNA 2: TGGTGGCTACGACGGGATT
B26: GGUGUGG (DNA:RNA)
RNA: B4 RNA with C28G, A29U, A31G
DNA 1: CAATCTGAATTCCGGTCTCCC
DNA 2: TGGTGGCTACGACGGGATT
B27: AUUAACU (DNA:RNA)
RNA: B4 RNA with G25A, G26U, C28A, G30C, A31U
DNA 1: CAATCTGAATTCCGGTCTCCC
DNA 2: TGGTGGCTACGACGGGATT
B28: GUUCCAG (DNA:RNA)
RNA: B4 RNA with G26U, A29C, G30A, A31G
DNA 1: CAATCTGAATTCCGGTCTCCC
DNA 2: TGGTGGCTACGACGGGATT
B29: UAUCCAA (DNA:RNA)
RNA: B4 RNA with G25U, G26A, A29C, G30A
DNA 1: CAATCTGAATTCCGGTCTCCC
DNA 2: TGGTGGCTACGACGGGATT
B30: CCACCGU (DNA:RNA)
RNA: B1 RNA with A25C, G28C, U30G, C31U
DNA 1: CAATCTGAATTCCGGTCTCCC
DNA 2: TGGTGGCTACGACGGGATT
B31: GUAAUAU (DNA:RNA)
RNA: B1 RNA with A25G, C26U, G28A, C29U, U30A, C31U
DNA 1: CAATCTGAATTCCGGTCTCCC
DNA 2: TGGTGGCTACGACGGGATT

The binders below were run against T1, RBFOX1 RRM (assay: EMSA; HiTS-Eq, 1 nM pool, 10 min; buffer printed only for the single-RNA assays: 10 mM Tris pH 7.5, 150 mM NaCl, 3.4 mM EDTA, 0.001% NP-40, 30 C). Conditions: tags: His6 N-terminal (pET28a); label: 5' 32P.
Procedure, shortened: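 Purified wild-type or mutant RbFox RRM at increasing concentrations was equilibrated with 1 nM of 5′-radiolabelled RNA carrying 7 randomized nucleotides for 10 min in 50 µL. Unbound RNA was separated by 8% native PAGE and sequenced. Relative association constants came from read-count changes of each RNA species compared with the control reaction, normalised to the cognate motif.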

Row | Binder | binding signal
1 | B1 | 0.00303 KA relative to UGCAUGU
2 | B2 | 0.00983 KA relative to UGCAUGU
3 | B3 | 0.0108 KA relative to UGCAUGU
4 | B4 | 0.00171 KA relative to UGCAUGU
5 | B5 | 0.014 KA relative to UGCAUGU
6 | B6 | 0.00429 KA relative to UGCAUGU
7 | B7 | 0.00371 KA relative to UGCAUGU
8 | B8 | 0.00178 KA relative to UGCAUGU
9 | B9 | 0.0194 KA relative to UGCAUGU
10 | B10 | 0.0109 KA relative to UGCAUGU
11 | B11 | 0.0132 KA relative to UGCAUGU
12 | B12 | 0.0465 KA relative to UGCAUGU
13 | B13 | 0.0243 KA relative to UGCAUGU
14 | B14 | 0.0236 KA relative to UGCAUGU
15 | B15 | 0.0333 KA relative to UGCAUGU
16 | B16 | 0.0236 KA relative to UGCAUGU

Row | Binder | binding signal
17 | B17 | 0.0241 KA relative to UGCAUGU
18 | B18 | 0.0226 KA relative to UGCAUGU
19 | B19 | 0.0288 KA relative to UGCAUGU
20 | B20 | 0.0418 KA relative to UGCAUGU
21 | B21 | 0.0166 KA relative to UGCAUGU
22 | B22 | 0.035 KA relative to UGCAUGU
23 | B23 | 0.00621 KA relative to UGCAUGU
24 | B24 | 0.00718 KA relative to UGCAUGU
25 | B25 | 0.00998 KA relative to UGCAUGU
26 | B26 | 0.0188 KA relative to UGCAUGU
27 | B27 | 0.00102 KA relative to UGCAUGU
28 | B28 | 0.0134 KA relative to UGCAUGU
29 | B29 | 0.00131 KA relative to UGCAUGU
30 | B30 | 0.0012 KA relative to UGCAUGU
31 | B31 | 0.00279 KA relative to UGCAUGU

Source: publication PMC9911399, “Two distinct binding modes provide the RNA-binding protein RbFox with extraordinary sequence specificity”
